Measurements published in PubChem BioAssay.
“And” between values parts separate entries of the source, which are not always exact repeats. Equal values may be shown once. The source made the active and inactive calls.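 How the source made its calls, unless noted: active means compounds lowering colon cancer cell viability after pretreatment blocking the GSK3B kinase; inactive means the rest.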

How the values were obtained:
[1] = Wnt pathway potentiators raising nuclear beta-catenin – imaging, WNT3A-conditioned medium, mouse C2C12, NPC library, primary screen (AID 1117326; in the data active means nuclear beta-catenin stimulation mostly above about 4.2%, no sharp cut-off; inactive means mostly below about 10%; further: reference of the scale not given here); conditions: stronger effect = higher value
[2] = stimulators of insulin release from INS-1E, primary screen, cell-based, 5 mM glucose, NPC library (AID 1117329;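 active means compound raises insulin release from rat beta cells at 5 mM glucose, no numeric limit stated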; further: reference of the scale not given here); conditions: rat INS-1E insulin secretion, at 10 µM, stronger effect = higher value
[3] = growth inhibition of GSK3B-pretreated HCT116 cells – cell-based, CellTiter-Glo, 0.2 to 20 µM (AID 1117336); conditions: HCT116 viability after GSK3B inhibitor, at 20 µM, stronger effect = higher value
[4] = inhibition of endothelial tube formation, primary screen, imaging, VEGF stimulated, CD31 staining, tube area, NPC library (AID 1117340;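 active means compound that reduces growth-factor-driven endothelial tube area in a mixed cell culture, no cutoff stated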); conditions: VEGF-stimulated ADSC/ECFC co-culture, at 10 µM, stronger effect = higher value
[5] = GLP1 release stimulators, primary, NCI-H716, NPC library (AID 1117341;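 active means compound raises GLP1 secretion from the human gut endocrine cells, with no numeric limit stated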; further: reference of the scale not given here); conditions: NCI-H716 cells, at 10 µM, stronger effect = higher value
[6] = HCT116 colon cancer cell growth inhibition, primary screen, CellTiter-Glo luminescence, NPC library (AID 1117342;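 active means compounds that lower survival of HCT116 colon cancer cells in the luminescence readout, no numeric limit stated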); conditions: at 20 µM (top of the series)
[7] = reduced SW480 viability measured with CellTiter-Glo, NPC library, primary (AID 1117343;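 active means compounds that lower viability of the colon cancer cells in the luminescence readout, with no numeric limit stated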); conditions: CellTiter-Glo luminescence; at 20 µM (top of the series)
[8] = NPC library primary testing for decreased DLD-1 cell viability via CellTiter-Glo (AID 1117346;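 active means compounds that lower survival of DLD-1 colon cancer cells in the luminescence readout, no cutoff given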); conditions: DLD-1 viability, CellTiter-Glo luminescence; at 20 µM (top of the series)
[9] = target: 6-phosphogluconate dehydrogenase, decarboxylating (Homo sapiens) (UniProt P52209); assay: inhibition of human phosphogluconate dehydrogenase – biochemical, recombinant enzyme, NADPH absorbance, primary screen (AID 1159550;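 active means at least 20% inhibition of 6-phosphogluconate dehydrogenase activity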); conditions: recombinant 6PGD, NADPH absorbance 341 nm; at 10 µM; stronger effect = higher value
[10] = P. berghei load reduction in hepatocytes – cell-based, HepG2, luciferase luminescence, HepG2 viability, primary screen (AID 624349; in the data active means parasite load remaining mostly below about 12%, no sharp cut-off; inactive means mostly above about 10%;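 further: 100% = mean of DMSO negative control wells on the same plate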); conditions: P. berghei liver stage in HepG2, luciferase luminescence, concentration not given here; parasite load remaining: stronger effect = lower value; viability: measured here: HepG2 viability without parasites

Chain of 6-phosphogluconate dehydrogenase, decarboxylating (Homo sapiens) (P52209 whole entry, looked up): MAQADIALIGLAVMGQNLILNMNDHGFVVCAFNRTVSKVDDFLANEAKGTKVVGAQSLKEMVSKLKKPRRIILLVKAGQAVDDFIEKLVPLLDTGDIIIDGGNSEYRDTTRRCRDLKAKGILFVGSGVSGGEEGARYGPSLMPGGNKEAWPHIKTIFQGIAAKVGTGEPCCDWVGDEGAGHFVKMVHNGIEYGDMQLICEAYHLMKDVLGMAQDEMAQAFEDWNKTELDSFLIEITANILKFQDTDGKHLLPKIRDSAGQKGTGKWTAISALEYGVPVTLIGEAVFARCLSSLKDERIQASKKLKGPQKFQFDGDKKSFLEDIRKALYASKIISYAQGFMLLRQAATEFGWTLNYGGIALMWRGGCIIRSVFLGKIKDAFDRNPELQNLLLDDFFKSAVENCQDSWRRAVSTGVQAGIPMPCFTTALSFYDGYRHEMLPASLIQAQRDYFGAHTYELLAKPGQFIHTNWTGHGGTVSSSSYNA

SMILES	nuclear beta-catenin stimulation ([1]; at 10 µM)	nuclear beta-catenin stimulation ([1]; stimulation, at 2 µM) [%]	insulin secretion stimulation [2]	viability decrease [3]	tube area decrease [4]	GLP1 secretion stimulation [5]	inhibition of viability [6]	viability decrease (inhibition) [7]	viability decrease (inhibition) [8]	inhibition [9]	parasite load remaining [10]	viability [10]
CC(C)(Sc1cc(C(C)(C)C)c(O)c(C(C)(C)C)c1)Sc1cc(C(C)(C)C)c(O)c(C(C)(C)C)c1	4.3% (inactive)	6	3.7% (inactive)	-20.3% (inactive)	-25% (inactive)	0.8% (inactive)	1.57% (inactive)	9.4% (inactive)	37.1% (inactive)	6.05% (inactive)		
Cc1cc(NC(=O)C2=C(O)c3ccccc3S(=O)(=O)N2C)no1	4% (inactive)	1.7	-1.3% (inactive)	-24.5% (inactive)	14.8% (inactive)	-2.4% (inactive)	4.6% (inactive)	-6% (inactive)	-7.2% (inactive)	0.485% (inactive)		
Cc1ccc(C(=O)c2ccc(CC(=O)O)n2C)cc1	5.9% (inactive)	3.5	0.4% (inactive)	-13.7% (inactive)	-2.5% (inactive)	3.1% (inactive)	-3.2% (inactive)	-14.3% (inactive)	4.3% (inactive)	9.71% (inactive)		
CC(=O)Nc1cccc(O)c1	-0.7% (inactive)	2.5	1.1% (inactive)	-1.55% (inactive)	-19.6% (inactive)	-0.3% (inactive)	-14.5% (inactive)	32.8% (inactive)	4.35% (inactive)	11.9% (inactive)		
COC(=O)[C@@H](N)CS	-1.4% (inactive)	2.3	1.6% (inactive)	-1.8% (inactive)	-0.7% (inactive)	4.1% (inactive)	3.2% (inactive)	17.6% (inactive)	23.2% (active)	3.23% (inactive)		
O=c1cc(CO)occ1O	2.6% (inactive)	0.4	-1.3% (inactive)	-8.3% (inactive)	-7.1% (inactive)	1.9% (inactive)	-7% (inactive)	38.7% (inactive)	10.8% (inactive)	6.93% (inactive)		
CN1C(C(=O)Nc2ccccn2)=C(O)c2sccc2S1(=O)=O	0.8% (inactive)	1	1.6% (inactive)	-17.8% (inactive)	2.6% (inactive)	0.4% (inactive)	8.2% (inactive)	13.4% (inactive)	-0.2% (inactive)	-2.82% (inactive)		
CCCc1ncc(C[n+]2ccccc2C)c(N)n1	-1.3% (inactive)	-2	0.95% (inactive)	-5.4% (inactive)	6.7% (inactive)	0.7% (inactive)	-12.5% (inactive)	-33.4% (inactive)	-13.4% (inactive)	-3.15% (inactive)		
O=C1OCCN1/N=C/c1ccc([N+](=O)[O-])o1	1.7% (inactive)	-0.6	-3% (inactive)	24.6% (inactive)	-8.5% (inactive)	5.7% (inactive)	12.3% (inactive)	74.9% (active)	25.6% (inactive)	12.5% (inactive)		
CCO/C([O-])=N/c1c[n+](N2CCOCC2)no1	0.8% (inactive)	1.2	0.9% (inactive)	22.3% (inactive)	2.4% (inactive)	-0.5% (inactive)	8.63% (inactive)	43.4% (inactive)	-1.5% (inactive)	16.2% (inactive)		
CCCCOc1cc(C(=O)NCCN(CC)CC)c2ccccc2n1	5.7% (inactive)	1.8	1.6% (inactive)	-47.5% (inactive)	3.5% (inactive)	7.7% (inactive)	45.3% (inactive)	49.2% (inactive)	29.5% (inactive)	-0.88% (inactive)		
O=C1c2ccccc2C(=O)C1c1ccccc1	0.3% (inactive)	0.6	-1.2% (inactive)	-5.45% (inactive)	-11% (inactive)	2.1% (inactive)	-1% (inactive)	1.3% (inactive)	-4.85% (inactive)	8.94% (inactive)		
Cn1c(=O)c2c(ncn2CC(O)CO)n(C)c1=O (centres undefined)	-0.1% (inactive)	0.8	1.1% (inactive)	-2.9% (inactive)	-11.6% (inactive)	-0.3% (inactive)	7.4% (inactive)	12.3% (inactive)	5.3% (inactive)	-4.2% (inactive)		
COc1cc(/C=C/C(=O)CC(=O)/C=C/c2ccc(O)c(OC)c2)ccc1O	1.5% (inactive)	-2.5	1.35% (inactive)	26.1% (inactive)	-1.2% (inactive)	-0.1% (inactive)	11.9% (inactive)	-4.1% (inactive)	-7.3% (inactive)	8.75% (inactive)		
Cc1c(C(=O)O)c(O)cc2c1C(=O)c1c(O)c([C@@H]3O[C@H](CO)[C@@H](O)[C@H](O)[C@H]3O)c(O)c(O)c1C2=O	0% (inactive)	0.8	4.4% (inactive)	46.7% (inactive)	24.4% (inactive)	-1.7% (inactive)	35% (inactive)	53.2% (active)	34.5% (inactive)	-2.65% (inactive)		
C[C@@H]1CC[C@@]2(OC1)O[C@H]1C[C@H]3[C@@H]4CC[C@H]5C[C@@H](O)CC[C@]5(C)[C@H]4CC(=O)[C@]3(C)[C@H]1[C@@H]2C	6.5% (inactive)	4.8	3.2% (inactive)	13.4% (inactive)	-13.1% (inactive)	-3.1% (inactive)	4.27% (inactive)	7.5% (inactive)	3.7% (inactive)	14.9% (inactive)		
CCOC(=O)[C@H](CCc1ccccc1)N[C@@H](C)C(=O)N1CCC[C@H]1C(=O)O	4.4% (inactive)	1.5	0.7% (inactive)	1.3% (inactive)	-1.3% (inactive)	19.8% (inactive)	-3.77% (inactive)	12.5% (inactive)	3.4% (inactive)	-2.48% (inactive)		
CC(C)NC[C@@H](O)COc1cccc2ccccc12	-0.4% (inactive)	1.7	15.3% (inactive)	6.9% (inactive)	5.1% (inactive)	3.3% (inactive)	0.8% (inactive)	54.8% (active)	13.7% (inactive)	5.64% (inactive)		
O=C1C(=O)c2ccccc2C(O)=C1C1CCC(c2ccc(Cl)cc2)CC1 (centres undefined)	2.2% (inactive)	-1	1.1% (inactive)	96.3% (active)	69.9% (active)	1.4% (inactive)	97.1% (active)	144% (active)	99% (active)	5.16% (inactive)		
CO[C@]12C[C@@H](COC(=O)c3cncc(Br)c3)CN(C)[C@@H]1Cc1cn(C)c3cccc2c13	0.8% (inactive)	2.5	8.2% (inactive)	8.4% (inactive)	0.8% (inactive)	7.1% (inactive)	43.7% (inactive)	76.9% (active)	23.6% (inactive)	6.31% (inactive)		
NC(=O)NC1NC(=O)NC1=O (centres undefined)	-0.1% (inactive)	1.1	-2.3% (inactive)	-10.1% (inactive)	1.2% (inactive)	-1.2% (inactive)	8% (inactive)	0.3% (inactive)	-6.65% (inactive)	4.15% (inactive)		
Nc1c(Br)cc(Br)cc1CNC1CCC(O)CC1 (centres undefined)	1.6% (inactive)	0.3	4.7% (inactive)	33.6% (inactive)	20.4% (inactive)	-1.7% (inactive)	34.3% (inactive)	11.2% (inactive)	14% (inactive)	-12.9% (inactive)		
CC1CC(OC(=O)C(O)c2ccccc2)CC(C)(C)N1C (centres undefined)	-1.4% (inactive)	-0.1	2.7% (inactive)	3.6% (inactive)	10.4% (inactive)	2.1% (inactive)	9.83% (inactive)	17.1% (inactive)	0.1% (inactive)	-25.4% (inactive)	101% (inactive)	101%
Oc1c(I)cc(I)c2cccnc12	0.7% (inactive)	1	0.55% (inactive)	102% (active)	108% (active)	-3.1% (inactive)	89.9% (active)	147% (active)	96.2% (active)	-4.02% (inactive)	92.2% (inactive) and 20.2% (inactive)	77.1% and 92.8%
COc1ccc(C(=O)c2ccccc2)c(O)c1	1.5% (inactive)	1	-2.9% (inactive)	-5.25% (inactive)	6.3% (inactive)	0.5% (inactive)	14.4% (inactive)	3.3% (inactive)	-0.05% (inactive)	-7.36% (inactive)	175% (inactive) and 149% (inactive) and 68.3% (inactive)	96.8% and 72.8% and 91.5%
C=C1c2cccc(O)c2C(O)=C2C(=O)[C@]3(O)C(O)=C(C(N)=O)C(=O)[C@@H](N(C)C)[C@@H]3[C@@H](O)[C@H]12	3.6% (inactive)	2.7	-1.8% (inactive)	-253% (inactive)	9.7% (inactive)	0.4% (inactive)	-0.33% (inactive)	-1.7% (inactive)	58.4% (active)	13.8% (inactive)	89.4% (inactive) and 160% (inactive) and 38% (inactive)	79.4% and 68.3% and 93.9%
Nc1nccs1	-1.6% (inactive)	0.3	-0.1% (inactive)	12.4% (inactive)	5.4% (inactive)	-1% (inactive)	25.5% (inactive)	66.3% (active)	10% (active)	5.79% (inactive)	56.3% (inactive)	97.8%
COc1ccc(CN(CCN(C)C)c2ncccn2)cc1	1.3% (inactive)	2.3	1.5% (inactive)	-26.6% (inactive)	5% (inactive)	4.9% (inactive)	14.6% (inactive)	4.3% (inactive)	-22.1% (inactive)	0.837% (inactive)	161% (inactive) and 52.7% (inactive)	86.2% and 91.9%
S=P(N1CC1)(N1CC1)N1CC1	-0.7% (inactive)	-0.3	1.3% (inactive)	16.4% (inactive)	35.1% (inactive)	-2.2% (inactive)	22.3% (inactive)	33.3% (inactive)	18.9% (inactive)	-6.76% (inactive)	137% (inactive) and 49.2% (inactive)	91% and 141%
